# Pf growth 48h – P. falciparum growth inhibition at 48 hours (one generation) | P. falciparum luciferase growth in erythrocytes, 48 h | Potency, µM (highest dose often 28.7 µM), inactives show at the top dose activity change, negative = inhibition, usual class: inhibitors | 5.9% of 310,000 active; active = well fitted inhibition curve with a large enough effect; inconclusive = small, poorly fitted or top-dose-only effect, or another doubt; inactive = no such curve, though single readings can be large or run the other way; note: potency is the fitted concentration of half-maximal effect; % is set by controls: 0 for no effect and ±100 for the full control effect
#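 Erythrocytes infected with P. falciparum carrying an integrated firefly luciferase reporter (2% hematocrit, 0.1% parasitemia final) were exposed to compounds in RPMI 1640 with 0.5% Albumax at 37 C, 5% CO2. Growth inhibition was scored as reduced luminescence.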
# Pf growth 96h – P. falciparum growth inhibition at 96 hours; 6.9% of 320,000 active; Potency, µM (titrated, usually from 28.7 µM), for inactives: top-dose activity change, negative = inhibition, most hits filed as inhibitors; AID 504834; P. falciparum luciferase reporter growth, 96 h; active = well fitted inhibition curve with a large enough effect; inconclusive = small, poorly fitted or top-dose-only effect, or another doubt; inactive = no such curve, though single readings can be large or run the other way; note: potency is the fitted concentration of half-maximal effect; % is set by controls: 0 for no effect and ±100 for the full control effect
#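 Two-generation exposure (96 h) targets delayed-death phenotype. Reporter parasites carrying integrated firefly luciferase, in red cells at 2% hematocrit and 0.05% parasitemia final, kept at 37 C, 5% CO2; luminescence loss indicates inhibition.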
# SARS PLpro yeast – SARS-CoV PLP inhibition in yeast. S. cerevisiae expressing SARS-CoV PLpro, growth rescue. AID 485353. 0.19% of 330,000 active. Potency, µM (titrated, usually from 32.9 µM), for inactives: at the highest dose activity, positive = growth rescue, hits mostly activators; note: potency is the fitted concentration of half-maximal effect; 0% is about no effect; nearly all actives have a fitted effect of over 55% in size
# NS1 function inh – inhibitors of influenza NS1 protein function | Potency, µM (doses to about 46.1 µM), for inactives: at the highest dose activity, positive = more growth | 0.4% of 270,000 active | AID 2326; note: potency is the fitted concentration of half-maximal effect; actives are rising curves; nearly all actives have a fitted effect of over 50% in size
#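 Read-out: OD600 growth recovery of NS1-expressing budding yeast. Cells grown overnight at 30C in -URA glucose medium, washed, resuspended and diluted 1:100 in 2% galactose assay medium, pH 6.0. Same strain lacking NS1 served as positive control.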
# CHX counter – counter-screen for Shiga toxin inhibitors: cycloheximide protein synthesis inhibition; cell reporter, cycloheximide protein synthesis inhibition counterscreen; max response, %; 12% of 300,000 active; AID 2314; in the data active = max response mostly above about 13%, no sharp cut-off; inactive = mostly below about 14%; note: read at 38.3 µM for the half of the compounds with a filed dose; 0% is about no effect
# Shiga toxin inh – inhibitors of Shiga toxin in Vero cells | Vero cells, Shiga toxin protein synthesis inhibition reporter | inhibition, % at 38.7 µM | 9.2% of 290,000 active; in the data active = inhibition mostly above about 28%, no sharp cut-off; inactive = mostly below about 43%; note: 0% is about no effect
# * hit, by the source's call; ? = inconclusive; · = no result given; [ ] = another dose, or the depositor's remark. Hits are enriched below; roughly 21% of the tested compounds scored in any of these assays. Unless noted, calls come from the whole dose curve.
SMILES,Pf growth 48h,Pf growth 96h,SARS PLpro yeast,NS1 function inh,CHX counter,Shiga toxin inh
COc1ccc(C(=O)Nc2ccc(C(=O)N3CCCCC3C)cc2)c(OC)c1OC (stereo not given),?,-93.9%,1.1%,-15.0%,-4.0,-5.0
CCOC(=O)C1CCN(C(=O)CSCc2nc(-c3ccc(OCC)cc3)oc2C)CC1,?,-1.6%,-15.0%,-17.5%,15.4*,-4.0
COc1ccccc1C(CNC(=O)c1cccc(NS(=O)(=O)c2ccc(C)c(F)c2)c1)N1CCCC1 (stereo not given),13.1µM*,11.7µM*,1.6%,·,·,·
Cc1ccc(C(=O)NCC(=O)OCC(=O)N(CC(C)C)c2c(N)n(Cc3ccccc3)c(=O)[nH]c2=O)cc1,44.3%,41.5%,-7.1%,·,·,·
CCOc1ccc(C(C(=O)NC2CCCCC2)N(C(=O)c2csnn2)C2CC2)cc1 (stereo not given),?,57.0%,2.2%,-7.1%,4.2,-5.6
COc1ccc(CCNC(=O)CC2SC(=NCCc3ccccc3)NC2=O)cc1OC (stereo not given),13.1µM*,9.28µM*,5.0%,13.6%,-3.1,6.0
COc1ccc(CCNC(=O)C2CCCN(S(=O)(=O)c3cnc[nH]3)C2)cc1OC (stereo not given),·,13.1µM*,8.2%,?,-6.6,-4.2
NC(=O)C1CCN(CC(=O)Nc2ccccc2N2CCOCC2)CC1,5.5%,15.4%,0.1%,4.0%,-4.6,-5.6
COc1cc(C(=S)N2CCCC2)cc(Cl)c1OCC(=O)Nc1ccc(C)cc1C,-29.3%,57.1%,-23.8%,6.2%,5.2,26.4
CCCCN1C(=O)Cc2c1nc(N)c1c(N)nc(N(CCC)CCC)c(C#N)c21,4.65µM*,4.15µM*,-0.1%,9.4%,1.9,-8.7
O=C(OC1CCCCC1)c1ccc(NC(=O)c2ccco2)cc1,?,2.94µM*,-29.3%,-105.7%,36.1*,60.9*
NC(=O)CSc1nnnn1-c1ccc2c(c1)OCCO2,5.9%,6.1%,1.8%,23.5%,-1.1,11.7
COc1ccc(-c2nc(C#N)c(NCC3CCCO3)o2)cc1 (stereo not given),-10.1%,·,-4.2%,-10.7%,25.4*,72.6*
CNC(=S)N/N=C/c1ccc(-c2ccc(C(=O)O)cc2)o1,1.3%,263.7%,-6.0%,-1.7%,23.0*,56.5*
CC(=O)NC1C(=O)N(Cc2ccccc2)c2ccc(Br)cc21 (stereo not given),40.2%,?,-0.9%,?,0.7,4.1
CCO[C@@H]1OC(C(=O)N2CCCCCCC2)=C[C@H](C2CCCCC2)[C@H]1CCCO,10.4µM*,?,-0.9%,1.5%,1.4,-5.8
Nc1ccc(C(=O)N/N=C/c2ccc(N3CCOCC3)s2)cc1,·,·,2.8%,·,·,·
COc1ccc(NC(=O)CSc2n[nH]c(-c3ccncc3)n2)cc1Cl,·,·,-1.2%,·,·,·
O=C(CCCCCN1C(=O)CCC1=O)Nc1ccc(Cl)c(C(F)(F)F)c1,47.4%,·,1.3%,-0.1%,14.4,26.5
CCc1ccc(-c2nn(-c3cc(Cl)ccc3[N+](=O)[O-])c(=O)c3ccccc23)cc1,?,9.28µM*,4.4%,6.0%,-3.8,-9.0
COC(=O)c1c(NC(=O)c2ccc(N(C)S(=O)(=O)c3ccc(C)cc3)cc2)sc2c1CCCC2,?,?,-3.8%,4.8%,-1.6,-9.5
COc1ccc(NS(=O)(=O)c2ccc(C)c(C(=O)NC3CCN(Cc4ccccc4)CC3)c2)cc1,10.4µM*,7.38µM*,-5.2%,-1.3%,-1.7,-2.5
O=C(Nc1ccc(N2CCOCC2)c(Cl)c1)C1CCCCC1,9.2%,19.4%,-5.6%,-4.1%,52.3*,128.8
CCC1(c2ccc(F)cc2)NC(=O)N(CC(=O)N2CC(=O)Nc3ccccc32)C1=O (stereo not given),?,-3.8%,1.7%,·,·,·
OC12C3C4CC5C6C4C1C6C(C53)N2CCc1cccc(F)c1 (stereo not given),·,·,·,·,-6.8,12.7
SMILES,Pf growth 48h,Pf growth 96h,SARS PLpro yeast,NS1 function inh,CHX counter,Shiga toxin inh
Cc1nn(-c2ccccc2)c(C)c1C(=O)OCC(=O)N1CCN(S(=O)(=O)c2ccccc2)CC1,-13.1%,-17.4%,3.1%,-37.4%,-3.3,29.1
CCOC(=O)C1=C(N)Oc2c(oc(CO)cc2=O)C1c1ccccc1 (stereo not given),14.3%,?,-2.2%,·,-4.9,7.3
CCOC(=O)C1CCCN(Cc2cn(C)nc2-c2ccc3c(c2)OCCO3)C1 (stereo not given),-4.7%,?,0.2%,1.6%,7.6,-6.9
COc1ccc(NC(=S)N2CCN(C(=O)c3ccco3)CC2)cc1OC,-0.9%,?,-2.6%,-3.7%,-2.1,6.5
C/C(=N\NC(=O)c1ccc(Cl)cc1)c1cccc(NC(=O)C(C)C)c1,4.9%,74.8%,2.0%,-7.8%,16.7*,23.7
COCCNC(=O)CN1C(=O)NC2(CCCc3ccccc32)C1=O (stereo not given),5.2%,18.1%,-0.7%,3.7%,5.6,12.7
CC(C)CN(C(=O)COC(=O)C(C)N1C(=O)c2ccccc2C1=O)c1c(N)n(Cc2ccccc2)c(=O)[nH]c1=O (stereo not given),-10.2%,16.2%,4.6%,·,·,·
O=C(N/N=C\c1cccc(Cl)c1)c1n[nH]c2c1CCCC2,104.0%,34.8%,16.7%,11.4%,58.6*,78.4*
O=C(NCCc1ccccc1)c1ccc2c(c1)S(=O)(=O)c1cc(Cl)ccc1C2=O,?,-6.8%,2.2%,·,·,·
Cc1ccc(S(=O)(=O)N2CC=C(C(=O)NC3CC3)CC2)cc1,?,?,1.9%,1.8%,-1.0,-22.2
CCCC1(c2ccccc2)NC(=O)N(CC(=O)N2CC(=O)Nc3ccccc32)C1=O (stereo not given),2.94µM*,?,1.6%,·,·,·
CC1CN(c2oc(-c3cccs3)nc2C#N)CC(C)O1 (stereo not given),10.4µM*,-4.8%,5.9%,0.1%,-0.7,-3.1
Oc1ccc(NCc2cccc(OCc3ccc(F)cc3)c2)cc1,?,13.8%,-3.4%,7.1%,24.2*,45.4*
O=CC1=C(c2ccccc2)Oc2ccccc2O1,2.0%,?,-31.1%,-128.0%,38.3*,93.7*
Cc1cc(C)c2c(n1)sc1c(O)cc(=O)[nH]c12,18.2%,7.38µM*,3.3%,?,-0.7,6.4
Cc1ccc(N2CSC3=C(C#N)C(c4cccs4)CC(=O)N3C2)cc1 (stereo not given),·,14.7µM*,3.6%,13.2%,11.3,31.3
O=C(Nc1ccc(NC(=O)c2ccco2)cc1)c1cnccn1,96.9%,?,0.2%,-28.0%,25.2*,58.4
COc1cc2ccccc2cc1C(=O)Nc1ccc(Cc2ccncc2)cc1,·,4.15µM*,-37.7%,-100.6%,28.1,60.5
O=C(Nc1nccs1)c1cc2c(s1)-c1ccccc1OC2,·,-3.7%,-2.7%,-58.1%,21.4*,71.5*
O=C(O)c1ccc(N=NN2CCCCC2)cc1,0.0%,37.8%,?,2.6%,53.3*,56.5
CCC[C@H](NC(=O)[C@H](CC(C)C)N(C)C(=O)CNC(=O)[C@@H](NC(=O)[C@H](Cc1ccccc1)NC(=O)[C@H](CCCCN)NC(=O)[C@@H](N)CC(=O)O)C(C)C)C(N)=O,·,·,·,·,-0.5,-12.3
Nc1cccc(-c2nc3ncccc3o2)c1,8.5%,15.2%,0.5%,9.8%,31.0*,55.6*

# Source: PubChem
